Most compounds without a hit are left out; they make up all but 2% or so of the library.
Fam108B counter – blocks mouse Fam108B hydrolase in RBBP9 counter-screen. AID 1947. inhibition, % at 9.51 µM. recombinant Fam108B, FP-Rh probe fluorescence polarization. 300,000 compounds, 0.33% hits;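 active = inhibition above the screen mean inhibition plus 3 SD, computed separately per campaign, cut at about 18% in these data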;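 also: inhibitors lower polarization as less probe binds the enzyme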
PREPL inh – human PREPL enzyme inhibition | Q4J6C6 | recombinant PREPL, fluorescence polarization activity-based probe | inhibition, % at 5.96 µM | 320,000 compounds, 0.68% hits | AID 2751;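 also: 0% = enzyme with DMSO and 100% = wells lacking enzyme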
GSTO1 inh – GSTO1 inhibition, counter-screen for RBBP9 inhibitors; 300,000 compounds, 1.1% hits; inhibition, % at 5.96 µM; P78417; recombinant GSTO1, activity-based probe fluorescence polarization;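 active = inhibition above the campaign mean inhibition plus 3 SD, cut at about 35% in these data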;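 also: 0% = GSTO1-1 with DMSO and 100% = wells lacking GSTO1-1 enzyme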
Target sequence (P78417 whole entry, looked up): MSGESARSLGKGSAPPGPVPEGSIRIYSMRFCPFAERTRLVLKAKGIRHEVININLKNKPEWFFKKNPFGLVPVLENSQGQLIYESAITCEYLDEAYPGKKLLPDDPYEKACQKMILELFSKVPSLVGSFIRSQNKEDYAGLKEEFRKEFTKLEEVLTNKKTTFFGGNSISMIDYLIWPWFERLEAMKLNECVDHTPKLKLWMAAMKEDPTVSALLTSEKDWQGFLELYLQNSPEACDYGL
LYPLA1 counter – LYPLA1 (human) inhibition in PME1 counter-screen; O75608; recombinant LYPLA1, FP-Rh probe fluorescence polarization; inhibition, % at 5.9 µM; 320,000 compounds, 0.16% hits;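 active = inhibition above the mean of all tested compounds plus 3 SD, set per campaign, cut at about 14% in these data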;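 also: inhibitors block serine hydrolase probe labeling of LYPLA1 so polarization falls; 0% = enzyme with DMSO and 100% = wells lacking LYPLA1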
Target sequence (O75608 whole entry, looked up): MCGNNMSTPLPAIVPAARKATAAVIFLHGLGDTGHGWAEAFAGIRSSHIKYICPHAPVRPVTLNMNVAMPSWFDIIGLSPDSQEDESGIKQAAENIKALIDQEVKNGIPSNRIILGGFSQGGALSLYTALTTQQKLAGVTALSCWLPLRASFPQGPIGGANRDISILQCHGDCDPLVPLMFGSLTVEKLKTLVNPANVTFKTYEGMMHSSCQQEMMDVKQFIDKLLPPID
PME-1 primary – PME-1 (human) inhibition; Q9Y570; recombinant PME-1, FP-Rh probe fluorescence polarization; inhibition, % at 5.9 µM; 320,000 compounds, 0.53% hits;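 active = inhibition above the campaign mean of all compounds plus 3 SD, cut at about 26% in these data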;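 also: competitive labeling of PME-1 active site by serine hydrolase directed probe; 0% = PME-1 with DMSO and 100% = wells lacking PME-1 enzyme; inhibitors block probe labeling so polarization falls and inhibition rises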
LYPLA2 counter – LYPLA2 (human) inhibition in PME1 counter-screen. recombinant LYPLA2, FP-Rh probe fluorescence polarization. inhibition, % at 5.9 µM. 320,000 compounds, 0.38% hits. AID 2177;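 active = inhibition above the screen-wide mean plus 3 SD, limit set per campaign, cut at about 26% in these data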;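 also: 0% = LYPLA2 with DMSO and 100% = wells lacking LYPLA2 enzyme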
Target sequence (O95372 whole entry, looked up): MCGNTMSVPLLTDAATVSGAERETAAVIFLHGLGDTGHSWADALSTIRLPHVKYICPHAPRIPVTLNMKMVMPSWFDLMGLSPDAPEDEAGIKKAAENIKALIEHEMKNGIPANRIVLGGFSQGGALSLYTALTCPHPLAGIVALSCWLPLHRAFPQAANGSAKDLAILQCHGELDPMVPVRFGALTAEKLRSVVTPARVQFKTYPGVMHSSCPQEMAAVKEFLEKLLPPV
Fam108b confirm – confirmation of mouse Fam108b serine hydrolase inhibitors; shares compounds with Fam108B counter; recombinant Fam108b, FP-Rh probe fluorescence polarization; inhibition, % at 9.51 µM; 930 compounds, 44% hits;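 active = inhibition above a limit from the primary screen, the mean over all compounds plus 3 SD, cut at about 19% in these data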;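 also: 0% = median of active Fam108b wells and 100% = catalytically dead S170A mutant; inhibitors free the probe so polarization falls as inhibition rises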
Fam108b ABPP HTS – inhibits mouse Fam108b in gel-based ABPP; shares compounds with Fam108B counter; recombinant Fam108b, fluorophosphonate probe; inhibition, % at 20 µM; 260 compounds, 44% hits; AID 588649; in the data active = inhibition above about 40%
GSTO1 inh conf – confirmation of human GSTO1 inhibitors | shares compounds with GSTO1 inh | recombinant GSTO1, probe fluorescence polarization | inhibition, % at 5.96 µM | 2,400 compounds, 54% hits | AID 2176;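 active = inhibition above the primary screen's cutoff, its mean inhibition plus 3 SD, cut at about 35% in these data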;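 also: loss of polarization as inhibitors block binding of rhodamine sulfonate ester activity probe; 0% = GSTO1 with DMSO and 100% = wells lacking GSTO1 enzyme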
LYPLA1 confirm – counter-screen for PME1 inhibitors: confirmation of human LYPLA1 inhibitors. shares compounds with LYPLA1 counter. AID 2233. recombinant LYPLA1, FP-Rh probe fluorescence polarization. 480 compounds, 69% hits. inhibition, % at 5.9 µM;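 active = mean inhibition across replicates above the hit cutoff set in the primary screen, cut at about 15% in these data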;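 also: loss of FP-Rh probe labeling of LYPLA1 seen as lower polarization; 0% = LYPLA1 with DMSO and 100% = wells lacking LYPLA1 enzyme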
LYPLA2 conf – LYPLA2 (human) inhibition, confirmation counter-screen. AID 2232. 1,100 compounds, 72% hits. inhibition, % at 5.9 µM. recombinant LYPLA2, FP-Rh probe fluorescence polarization. shares compounds with LYPLA2 counter;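 active = mean inhibition across replicates above the hit cutoff set in the primary screen, cut at about 26% in these data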;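 also: blocked labeling of the enzyme by serine hydrolase FP-Rh probe lowers polarization; 0% = enzyme with DMSO and 100% = wells lacking LYPLA2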
PREPL inh cf – human PREPL inhibition, confirmation. AID 2803. recombinant PREPL, fluorescence polarization activity probe. 2,000 compounds, 67% hits. shares compounds with PREPL inh. inhibition, % at 5.96 µM;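 also: 0% = protein with DMSO and 100% = wells lacking protein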
* = called active by the depositor; . = no result shown. Rule as the data show it, unless noted: active = inhibition above about 43%; inactive = the rest.

SMILES	Fam108B counter	PREPL inh	GSTO1 inh	LYPLA1 counter	PME-1 primary	LYPLA2 counter	Fam108b confirm	Fam108b ABPP HTS	LYPLA1 confirm	LYPLA2 conf	others
COC/C=C/C1=CC2=CC(=O)C(C)(OC(=O)c3cnc4ccccc4n3)C(=O)C2=CN1C(CO)CO (centres undefined)	2	7	16	0	-4	2	.	.	.	.
O=C1c2cccc3c(O)ccc(c23)C(=O)N1c1ccc(Cl)cc1	20*	29	18	20*	37*	33*	12	.	15*	17
OCCN1CCN(c2ncnc3c2sc2nc(N4CCOCC4)c4c(c23)CCC4)CC1	-1	21	-3	-4	2	-2	.	.	.	.
COc1ccccc1-c1noc(Cn2cc(S(=O)(=O)N3CCCC3)ccc2=O)n1	.	19	.	-3	0	-2	.	.	.	.
O=S(=O)(Nc1cc2nc3ccccc3nc2n1Cc1ccccc1)c1ccc(Cl)cc1	43*	50*	73*	54*	53*	57*	64*	20	45*	93*	GSTO1 inh conf=92*;PREPL inh cf=42
COC(=O)c1ccc(OCCN2CCCCCC2)cc1	1	2	7	1	-3	-3	.	.	.	.
O=C(O)c1ccccc1N/N=C/c1cc(Br)cc(Br)c1O	27*	19	23	29*	49*	12	19*	.	23*	.
COc1cc(/C=N/Nc2nc3c(c(=O)n(C)c(=O)n3C)n2Cc2ccccc2)ccc1OC(=O)c1ccco1	19*	80*	2	-10	39*	5	-10	.	.	.	PREPL inh cf=89*
COc1ccc(C(=O)NCC(=O)OCCOc2ccc(Cl)cc2)cc1OC	.	4	.	.	.	.	.	.	.	.
CC(=O)NNc1cc(C)nc(N)n1	-1	9	11	1	12	4	.	.	.	.
OCCC1CN(Cc2ccon2)CCN1Cc1ccc(F)c(F)c1 (centres undefined)	-2	-8	-2	-1	-3	-1	.	.	.	.
O=C1C(CSCc2ccccc2)NC(=S)N1c1ccccc1 (centres undefined)	71*	-7	7	29*	89*	50*	3	.	1	-3
COc1cccc2c1C(=O)c1c(O)c3c(c(O)c1C2=O)C[C@@](O)(C(=O)CO)C[C@@H]3O[C@H]1C[C@H](N)[C@@H](O)[C@H](C)O1	36*	30	44*	57*	46*	41*	35*	35	56*	.	GSTO1 inh conf=33
O=C(CSc1nc2ccccc2o1)Nc1nccs1	0	4	-2	-6	-2	-4	.	.	.	.
COc1ccccc1N1CCN(C(=O)C2CCN(S(=O)(=O)c3ccccc3F)CC2)CC1	.	18	.	3	16	2	.	.	.	.
Cc1ccccc1-n1cc(CNC(=O)CCc2nnc(CCc3ccccc3)o2)cn1	-5	12	-2	-2	-3	-2	.	.	.	.
Cn1c(=O)c(Nc2ccc(Cl)cc2)c2c3c(cccc31)C(=O)c1ccccc1-2	32*	21	19	20*	31*	33*	34*	0	34*	25
Oc1ccc(N=Cc2ccc(-c3cccs3)s2)cc1	28*	22	82*	10	51*	29*	62*	0	.	8	GSTO1 inh conf=6
CCN1C(=O)[C@H]2[C@@H](c3ccc(-c4ccc(Cl)c(Cl)c4)c(OC)c3)N[C@@](C)(C(=O)OC)[C@H]2C1=O	1	18	-9	5	4	6	.	.	.	.
CCOC(=O)NN=C1CN(S(=O)(=O)c2ccc(C)cc2)C1	0	-6	5	0	1	3	.	.	.	.
CC1=Nc2nc(N3CCCCC3)c(C#N)c3c4c(nc(c23)N1)N(c1ccc(C(C)C)cc1)C(=O)C4	27*	99*	28	-8	14	-1	14	.	.	.	PREPL inh cf=72*
Nc1ccc(O)c2c1C(=O)c1ccccc1C2=O	53*	51*	49*	50*	56*	62*	49*	0	36*	59*	GSTO1 inh conf=37*
O=C(CN1C(=O)S/C(=C\c2cc(Cl)c(O)c(Cl)c2)C1=O)Nc1ccccc1	23*	6	27	7	23	92*	19*	.	.	82*
N#CCC(=N)N1CCN(c2ccc(F)cc2)CC1	4	20	-10	2	-1	8	.	.	.	.
COc1cccc(C(=O)NCCS(=O)(=O)N2CCC(C)CC2)c1	-1	3	2	1	3	1	.	.	.	.
SMILES	Fam108B counter	PREPL inh	GSTO1 inh	LYPLA1 counter	PME-1 primary	LYPLA2 counter	Fam108b confirm	Fam108b ABPP HTS	LYPLA1 confirm	LYPLA2 conf	others
Cc1coc2c1C(=O)C(=O)c1c-2ccc2c(C)cccc12	19*	3	97*	10	8	39*	15	.	.	9	GSTO1 inh conf=57*
Cc1cc(N/N=C/c2c(O)ccc3ccccc23)nc(-c2ccccc2O)n1	70*	28	0	4	57*	46*	103*	.	.	-15
Cc1ccc(Nc2nnc(SCC(=O)NCCN3C(=O)CSC3=O)s2)cc1C	0	33	10	-1	1	-7	.	.	.	.
O=C(O)CSc1cc(NS(=O)(=O)c2ccc(Br)cc2)c2ccccc2c1O	22*	10	90*	8	30*	38*	3	.	.	20	GSTO1 inh conf=81*
COc1ccc2c(c1)C(=NNc1ccc(C(=O)O)cc1)c1cc(OC)ccc1-2	30*	27	7	28*	-34	37*	30*	0	19*	18
Cc1cc(C)c(S(=O)(=O)/N=C2/C=C(Sc3ncn[nH]3)C(=O)c3ccccc32)cc1C	52*	15	84*	2	31*	36*	28*	.	.	33*	GSTO1 inh conf=87*
Cn1/c(=N\NC(=O)c2ccccc2Cl)sc2ccccc21	1	-4	-3	0	-1	-4	.	.	.	.
Cc1c2cc(O)c(=O)cc-2oc2cc(O)c(O)cc12	114*	60*	96*	95*	113*	108*	138*	0	94*	102*	GSTO1 inh conf=107*
Cc1ccc(SCCNC(=O)/C=C/c2cccc([N+](=O)[O-])c2)cc1	-2	18	0	-4	3	6	.	.	.	.
